This is a sample that favours compounds with a hit; in the whole collection about 21% have one here.
Pf growth 96h = P. falciparum growth inhibition at 96 hour, primary screen for plastid delayed-death inhibitors; P. falciparum luciferase reporter growth, 96 h; Potency, µM (doses to about 28.7 µM), without a hit: at the highest dose activity change, negative = inhibition, usual class: inhibitors; actives 6.9% (n = 320,000); also: potency is read from the fitted curve at half-maximal effect; % is scaled to controls: 0 for no effect and ±100 for the full control effect
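Readout is luminescence from an integrated firefly luciferase in P. falciparum. Red cells, 2% hematocrit and 0.05% parasitemia final, were cultured with compound through two parasite generations (96 hours) at 37 C, 5% CO2.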
Shiga toxin inh = inhibitors of Shiga toxin in Vero cells; Vero cells, Shiga toxin protein synthesis inhibition reporter; actives 9.2% (n = 290,000); inhibition, % at 38.7 µM; in the data active = inhibition mostly above about 28%, no sharp cut-off; inactive = mostly below about 43%; also: 0% is about no effect
CHX counter = counter-screen hit for Shiga toxin inhibitors, cycloheximide; max response, %; actives 12% (n = 300,000); cell reporter, cycloheximide protein synthesis inhibition counterscreen; in the data active = max response mostly above about 13%, no sharp cut-off; inactive = mostly below about 14%; also: read at 38.3 µM for the half of the compounds with a filed dose; 0% is about no effect
NS1 inh = inhibitors of influenza NS1 protein function. actives 0.4% (n = 270,000). Potency, µM (highest dose often 46.1 µM), for inactives: top-dose activity, positive = more growth. AID 2326; calls by dose curve; also: potency is read from the fitted curve at half-maximal effect; actives are rising curves; nearly all actives have a fitted effect of over 50% in size
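Compounds were scored for reversing the slow growth caused by influenza A NS1 in S. cerevisiae, measured by optical density at 600 nm. Assay medium contained 2% galactose at pH 6.0; NS1-free yeast of the same strain were the positive control.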
Pf growth 48h = inhibits P. falciparum growth in the first generation, 48 h; Potency, µM (top dose mostly 28.7 µM), inactives show at the highest dose activity change, negative = inhibition, most hits filed as inhibitors; actives 5.9% (n = 310,000); P. falciparum luciferase growth in erythrocytes, 48 h; also: potency is read from the fitted curve at half-maximal effect; % is scaled to controls: 0 for no effect and ±100 for the full control effect
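Erythrocytes infected with P. falciparum carrying an integrated firefly luciferase reporter (2% hematocrit, 0.1% parasitemia final) were exposed to compounds in RPMI 1640 with 0.5% Albumax at 37 C, 5% CO2. Growth inhibition was scored as reduced luminescence.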
Numbers without * were called inactive; ? = inconclusive; / = not tested or not shown; [ ] = dose if it differs, or a comment. Unless noted, calls follow the shape of the dose curve; as a rule, active = well fitted inhibition curve with a large enough effect; inconclusive = small, poorly fitted or top-dose-only effect, or another doubt; inactive = no such curve, though single readings can be large or run the other way.

SMILES | Pf growth 96h | Shiga toxin inh | CHX counter | NS1 inh | Pf growth 48h
COc1cccc(C(=O)c2cc3cc(Cl)ccc3[nH]2)c1 | ? | 42* | 38* | -4% | 121%
CCC(=O)Nc1cccc(-c2nc3ncccc3o2)c1C | ? | 23 | 10 | -2% | ?
Cc1ccc(/C=C/C(=O)NCc2cccs2)o1 | 74%[5.75 µM] | 91* | 18* | / | 19%
CC(C)(O)C#Cc1ccc(CN2CCCC(CNC(=O)c3ccco3)C2)cc1 (configuration not stated) | 34% | 12 | 9 | 6% | ?
CCCc1[nH]n(-c2ccc([N+](=O)[O-])cc2)c(=O)c1C(C)=NCc1ccncc1 | -3% | 41 | -1 | -5% | 0%
CCOC(=O)Cc1csc(NC(=O)/C=C/c2cccc(Br)c2)n1 | -24% | 21 | 12 | / | 9.3µM*
O=C(O)CNC(=O)/C(=C\c1ccc2c(c1)OCO2)NC(=O)c1ccc(Br)cc1 | ? | -18 | -2 | / | 8%
CC(C)NCC(O)c1ccccc1Cl (configuration not stated) | 12µM* | / | / | / | 7.6µM*
COc1ccc(C(=O)OCC(=O)N(C)C2CCS(=O)(=O)C2)cc1S(=O)(=O)N(C)Cc1ccccc1 (configuration not stated) | ? | / | / | / | -9%
O=c1c(Cl)c(N2CCCCC2)cnn1-c1nc2ccccc2[nH]1 | 241% | 17 | 20* | -12% | 0%
CCCCCNCc1ccc(Cl)cc1 | 105% | 25 | 17 | 3% | 5%
CC(=O)C1=C(C)OC(N)=C(C#N)C1c1cccc2ccccc12 (configuration not stated) | 5% | 2 | -3 | 7% | 1%
Cn1c(N)c(N2CCN(c3ccccc3)CC2)c(=O)[nH]c1=O | -4% | -17 | -4 | -1% | 4%
O=C1C(Cl)=C(N2CCCC2)C(=O)N1c1ccccc1F | 2.6µM* | / | -5 | 5% | -2%
COc1ccccc1CN1C(=O)CN(C2CCCCCC2)C(=O)C1c1ccc(F)cc1 (configuration not stated) | 10µM* | -4 | -2 | 6% | ?
O=C(CN1CCN(C(=O)c2cncn2-c2ccccc2)CC1)Nc1ccccc1Cl | 15µM* | / | / | / | ?
O=C(Nc1ccc2c(c1)OCO2)C1CCN(S(=O)(=O)c2cccc3cccnc23)CC1 | / | 65 | 13 | -2% | ?
CCn1cc([N+](=O)[O-])c(C(=O)Nc2ccc3c(c2)OCCO3)n1 | 12% | 47* | 38* | ? | 157%
COc1ccc(-c2cc(C(F)(F)F)nc(NC3CCCC3)n2)cc1OC | 13% | -16 | -5 | 12% | 15µM*
CC(C)c1nnc(NC(=O)C2CCN(C(=O)c3ccco3)CC2)s1 | -30% | 40* | 21* | 1% | ?
CCOC(=O)c1ccc(NC(=S)Nc2ccc3[nH]c(=O)[nH]c3c2)cc1 | 63% | -4 | 3 | 0% | 45%
NCCCCC(N)c1cn([C@@H](CCC(=O)O)C(=O)N2CCNCC2)nn1 (some centres not stated) | 51% | / | / | / | 4%
Cc1cc(C)n(C2CCCCC2OC(=O)c2ccccc2F)n1 (configuration not stated) | 0% | -3 | -2 | -83% | 9%
COc1ccc(OC)c(CNc2nc3ccccc3n2CCN2CCCCC2)c1 | / | -7 | -4 | -8% | ?
CC1(C)C(=O)Nc2ccccc2N1C(=O)COC(=O)/C=C/c1ccc(OC(F)F)cc1 | -1% | / | / | / | ?
SMILES | Pf growth 96h | Shiga toxin inh | CHX counter | NS1 inh | Pf growth 48h
CN1C(=S)N2CCCN2C1c1ccccc1 (configuration not stated) | -2% | 2 | -3 | -7% | ?
O=C(C1=C[C@H](c2ccccc2)C[C@H](OCc2ccc(CO)cc2)O1)N1CCCCCCC1 | ? | 20 | -1 | 0% | ?
Cc1ccc(C2C(C#N)=C(N)Oc3c2sc2ccccc32)o1 (configuration not stated) | 20% | 11 | 10 | 0% | ?
CCCn1cc(S(=O)(=O)c2ccccc2)c(=O)c2cc(CC)ccc21 | ? | -1 | -2 | -4% | -12%
CCN(C(=O)Cn1c([N+](=O)[O-])cnc1C)c1ccccc1 | ? | -3 | -2 | 3% | -6%
O=C(/C=C/c1ccc([N+](=O)[O-])cc1)NCc1cccs1 | -7% | 13* | 38* | 7% | 37%
O=C(NN=C1C2CC3CC(C2)CC1C3)c1ccccc1O | -25% | 38 | 19* | -3% | ?
CC(=O)NC(=S)Nc1cccc2c(C)cc(C)nc12 | 10% | 26 | -5 | / | 4%
O=C(NC(=S)NCCN1CCOCC1)c1ccccc1Br | -15% | 12 | -3 | 12% | ?
COc1ccc(N=C2CC(C)(C)CC(=O)/C2=C(/O)c2ccccc2)cc1 | -25% | 16 | -4 | 1% | -15%
O=C1CCN(Cc2ccc([N+](=O)[O-])cc2)CCN1[C@H](CO)c1ccccc1 | ? | -4 | -3 | -5% | ?
O=C(CCl)N(Cc1ccccc1)c1ccccc1 | ? | 6 | 26* | / | 10µM*
Cc1ccc(F)c([C@H]2C3C=CCC(c4ccccc4)C3C(=O)N2Cc2ccccc2)c1 (some centres not stated) | ? | -7 | -4 | -6% | 12µM*
Cc1cccc(NC(=O)C2CCN(S(=O)(=O)c3cccc4nsnc34)CC2)n1 | 84% | -11 | -3 | -5% | 15%
COc1cccc(C(=O)/C=C/Nc2cc(C)ccc2O)c1 | -3% | 88* | 51* | -16% | ?
COC(=O)C1=C(c2ccc(Cl)c(C(F)(F)F)c2)C[C@@H]2CC[C@H]1N2C(=O)NCCNC(C)=O | -8% | / | / | / | ?
CCC(C)n1cnc2c(c1=O)c1nc3ccccc3nc1n2-c1ccc2c(c1)OCCO2 (configuration not stated) | 13µM* | 3 | -1 | -44% | 14%
C/C(=N\NC(=O)c1cc(-c2cccc(OC(C)C)c2)nc2ccccc12)c1cccnc1 | 13µM* | 32 | 32 | 13% | ?
Cc1ccc(S(=O)(=O)/N=C2\CN(C)C(=O)N2C)cc1 | 4.7µM* | -17 | -7 | 19% | 5%
O=C(Nc1ccc(F)cc1F)c1ccc(-n2cccn2)nc1 | 20% | 18 | 16* | / | 39%
CCN(CC)S(=O)(=O)c1cc(NC(=O)C2Cc3ccccc3C(=O)O2)ccc1C (configuration not stated) | 52% | 56* | 27* | -11% | -6%
O=S(=O)(NCc1cccs1)c1ccccc1Cl | 11% | / | / | / | -2%

High-throughput results deposited in PubChem BioAssay by National Center for Advancing Translational Sciences (NCATS).
